Compound activity: PubChem BioAssay, several laboratories
Only some compounds are listed: those with a hit (about 6.7% of all), similar ones and a draw of the others.
Autofluor counter – flagged as autofluorescent in microsphere protease counterscreen. 3.1% of 360,000 active. compound autofluorescence counterscreen, microsphere flow cytometry; active compounds read high. AID 624483. fluorescence intensity (concentration not given with the values); in the data active = fluorescence intensity above about 16000
BoNT-F LC inh – BoNT/F light chain protease inhibitors, primary screen, biochemical, flow cytometry, MLPCN library. Botulinum neurotoxin type F light chain protease (Clostridium botulinum). 0.22% of 360,000 active. inhibition, % at 10 µM. Multiplex microsphere protease cleavage assay; in the data active = inhibition above about 35%, passing the limit was not always enough; note: plate controls were buffer without enzyme for full effect and enzyme alone for no effect
Mtb FBA inh – Mtb FBA enzyme inhibitors, primary screen, biochemical, fluorescence, strain H37Rv. Fructose-bisphosphate aldolase (Mycobacterium tuberculosis (strain ATCC 25618 / H37Rv)), …. purified M. tuberculosis FBA, fluorescence read-out. inhibition, % at 1 µM. 2.3% of 360,000 active. AID 588726, 2011; in the data active = inhibition above about 27%;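 note: 0% = vehicle and 100% = reference inhibitor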
Target sequence (P9WQA3 whole entry, looked up): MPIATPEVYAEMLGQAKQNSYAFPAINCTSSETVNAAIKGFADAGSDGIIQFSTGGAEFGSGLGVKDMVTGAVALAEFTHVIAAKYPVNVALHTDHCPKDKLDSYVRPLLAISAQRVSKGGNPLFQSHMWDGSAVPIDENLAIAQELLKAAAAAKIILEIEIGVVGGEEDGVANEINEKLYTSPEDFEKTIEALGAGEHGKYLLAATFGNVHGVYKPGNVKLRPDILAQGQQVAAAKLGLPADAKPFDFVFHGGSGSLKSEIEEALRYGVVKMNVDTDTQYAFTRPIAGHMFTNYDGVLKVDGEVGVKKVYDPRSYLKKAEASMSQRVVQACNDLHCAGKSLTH
BoNT A protease – BoNT/A light chain protease inhibitors, primary screen, biochemical, flow cytometry, MLPCN library; 0.17% of 360,000 active; multiplex microsphere protease substrate cleavage; AID 588499, 2011; inhibition, % at 10 µM; note: plate controls were buffer without enzyme for full effect and enzyme alone for no effect
Anthrax LF inh2 – Bacillus anthracis LF protease inhibitors, primary screen, biochemical, multiplex microsphere, MLPCN library; inhibition, % at 10 µM; 0.12% of 360,000 active; AID 588501, 2011; multiplex microsphere protease cleavage assay; Lethal factor (Bacillus anthracis), P15917; note: plate controls were buffer without enzyme for full effect and enzyme alone for no effect
GDH-TPI inh – GDH-TPI coupling enzyme inhibitors, primary screen, artefact control for M. tuberculosis FBA inhibitor project, biochemical, absorbance, full deck | GDH-TPI coupled enzyme counterscreen, NADH absorbance | inhibition, % at 4.8 µM | 1.2% of 360,000 active | AID 588335, 2011; in the data active = inhibition above about 30%;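 note: 0% = DMSO wells and 100% = wells lacking the enzyme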
* = called active by the depositor; ? = inconclusive; nt = no result shown; + = active, no number. Cut-off read from the data, not from the text of the source, unless noted: active = inhibition above about 30%; inconclusive = no clear call, values can overlap the other calls; inactive = below that.

SMILES | Autofluor counter | BoNT-F LC inh | Mtb FBA inh | BoNT A protease | Anthrax LF inh2 | GDH-TPI inh
COc1cc(C(C#N)N2CCCCC2)ccc1O (stereo not drawn) | 4598 | -5 | -2 | 0 | 0 | 34*
O=C(N/N=C/c1ccc(F)cc1)c1cc(-c2ccccn2)nc2ccccc12 | 5229 | 0 | -2 | 0 | 1 | 14
C=CCn1c(CCC(=O)O)ccc1-c1ccc(OC)cc1 | 11950 | -16 | 4 | -1 | -1 | 2
Oc1c(Cl)cc(Cl)c(Cl)c1CN1CCOCC1 | 3016 | 0 | 1 | 0 | 4 | 12
Cc1c(NS(=O)(=O)N2CCCC2)c(=O)n(-c2ccccc2)n1C | 22285* | 4 | -1 | 1 | -2 | 4
N=c1c(C(=O)NCc2ccco2)cc2c(=O)n3ccccc3nc2n1Cc1ccccc1 | 6025 | -5 | 163* | 4 | 9 | 15
CSc1n[nH]c(-c2sccc2OCc2ccc(C)cc2)n1 | 9569 | -9 | -1 | -1 | 17 | -7
O=C1CCC/C(=N/NC(=O)c2sc3ccccc3c2Cl)C1 | 3884 | 0 | 1 | 0 | -4 | 55*
Cn1c(=O)oc2cc(S(=O)(=O)Nc3ccc4c(c3)OCCO4)ccc21 | 21945* | -8 | 0 | ? | 0 | -1
CC(=O)N1C(=O)NC2=C(C(=O)CCC2)C1c1cccc([N+](=O)[O-])c1 (stereo not drawn) | 2989 | 10 | 0 | 4 | 13 | 3
COc1ccccc1NC=C1C(=O)OC(C)(C)OC1=O | 14447 | 5 | -2 | 4 | -4 | 47*
CCN(CC)CCN1C(=O)C(=O)/C(=C(/O)c2c(C)[nH]c(C(=O)OC)c2C)C1c1ccc(C)o1 (stereo not drawn) | 5700 | 0 | 1 | 1 | -4 | 11
Cc1ccc(-c2cc(C(=O)Nc3ccccc3C(N)=O)c3ccccc3n2)o1 | nt | nt | 3 | nt | nt | 12
COc1ccccc1CNC(=O)CCN1C(=O)c2ccccc2C1=O | 3669 | 4 | 117* | -4 | -2 | 2
COc1cc(/C=N/NC(=O)c2ccc3c(c2)OCCO3)c(Br)c(Br)c1O | nt | nt | -1 | nt | nt | 37*
Cc1c(/C=N/NC(=O)c2ccc(Br)o2)cnn1C | nt | nt | 127* | nt | nt | 9
CCCOC(=O)CCCCC1SCC(NC(=O)OC)C1NC(=O)OC (stereo not drawn) | 9790 | 4 | 1 | 1 | 0 | 2
CCCc1cc(=O)oc2cc(OCC(=O)N3CCN(Cc4ccc5c(c4)OCO5)CC3)ccc12 | 5643 | 1 | 15 | 1 | -1 | 7
COc1ccccc1S(=O)(=O)N(C)C[C@H]1OCc2cn(nn2)CCCC(=O)N([C@H](C)CO)C[C@@H]1C | 3797 | 1 | -1 | 0 | -1 | -4
CCOC(=O)N1CCN(C(=O)c2ccc(N(Cc3ccc(Cl)cc3)S(C)(=O)=O)cc2)CC1 | 3652 | -9 | 0 | 0 | 0 | -1
COc1ccc(N=CC2=C(O)CC(C)(C)CC2=O)cc1 | 5824 | 3 | 0 | 0 | -8 | 42*
O=C(COc1ccccc1)Nc1cccc(-c2nc3ccccc3[nH]2)c1 | 1958 | -3 | 5 | 0 | 0 | 2
C=CCN(c1ccc(C(=O)NC(C)C)cc1)S(C)(=O)=O | 23751* | -2 | -1 | 0 | -5 | -1
O=C(NCCOc1nc(N2CCOCC2)nc(N2CCOCC2)n1)Nc1ccc(Cl)cc1 | 11489 | 0 | 0 | -1 | -4 | 11
CC1(C)CC(=O)C(C2(O)C(=O)N(Cc3ccccc3)c3ccccc32)CO1 (stereo not drawn) | 22533* | -1 | 3 | ? | -1 | 3
Cc1ccc(S(=O)(=O)NCCCNC(=O)c2ccccc2)cc1 | 23361* | -4 | 0 | -2 | -2 | -10
CCn1c(=O)n(CC(=O)N2CC(C)CC(C)C2)c(=O)c2ccccc21 (stereo not drawn) | 20034* | 0 | 0 | 0 | -3 | -5
Cc1cc(C(=O)NNC(=O)c2ccc(Cl)cc2)no1 | nt | nt | 0 | nt | nt | 2
COc1ccccc1-c1cc(C(F)(F)F)nc(N2CCN(c3ccc(F)cc3)CC2)n1 | 4305 | -10 | 1 | -1 | -1 | -6
